The source made the active and inactive calls. Unless noted, the rule behind the calls is not given here.

Experimental findings from PubChem BioAssay are described below.

Experiment [1] concerns Wnt5a (protein binding on small-molecule microarray). The experiment in a line: small molecules binding Wnt5a protein – biophysical, small-molecule microarray, 635/667 nm fluorescence, primary screen (AID 1142).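 Note: fluorescence read at 667 nm with signal to noise per printed feature.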 The conditions noted are these: 635 nm fluorescence, higher = more signal.
Experiment [2] can be described thus: ATP-based viability of Huh7 replicon cells – cell-based, CellTiter-Glo luminescence, basal, 48 h, cytotoxicity control for HCV replication inhibitor project, primary screen (AID 1143).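 Note: Huh7 hepatoma cells carrying a hepatitis C replication reporter with no stimulus; test concentration not given here.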 The settings on record: higher = more signal, called active from +8 up or from −8 down. (Replicon systems follow genome replication, usually without infectious particles.)
Experiment [3] can be described thus: Pseudomonas biofilm growth suppression – PAO1 strain, BacTiter-Glo luminescence, LB-PBS, primary screen (AID 1144). The conditions noted are these: P. aeruginosa PAO1 biofilm, 12 h, higher = more signal.
Experiment [4] in a line: basal CRE-LacZ reporter activity in PC12 – cell-based, unstimulated, primary screen (AID 1145). The settings on record: no forskolin, luminescence, 4.5 h, higher = more signal, called active from +8 up or from −8 down.
Experiment [5] is described as follows: forskolin-driven CRE-LacZ activity in PC12 – cell-based, CRE-LacZ reporter, forskolin-stimulated, primary screen (AID 1146).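 Note: PC12 cells with 6xCRE LacZ reporter stimulated by forskolin 10 µM; beta-galactosidase reporter signal reflecting CREB driven transcription.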 The settings on record: luminescence, 4.5 h, higher = more signal, called active from +8 up or from −8 down.
Experiment [6] concerns the target Streptavidin (Streptomyces avidinii) (UniProt P22629). The experiment in a line: compounds binding control protein streptavidin – biophysical, small-molecule microarray, 635/667 nm fluorescence, artefact control for SMM compound annotation, primary screen (AID 1147).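 Note: signal reflects streptavidin binding to arrayed compounds as a control protein.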 The conditions noted are these: higher = more signal.
Experiment [7] is described as follows: probe aInhba binding on compound microarray – biochemical, small-molecule microarray, 635/667 nm fluorescence, primary screen (AID 1148).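 Note: score merges 667nm spot fluorescence with signal-to-noise for antibody binding to printed compounds.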 The conditions noted are these: higher = more signal.
The target in experiment [8] is Torsin-1A (Homo sapiens) (UniProt O14656). The experiment in a line: TOR1A wild-type binding on microarray – cell lysate, small-molecule microarray, lysate, 635/667 nm, primary screen (AID 1149). The settings on record: COS7 hTOR1A-WT lysate, 635 nm fluorescence, higher = more signal.
Experiment [9] shares this target. The experiment in a line: torsin A mutant lysate binding on microarrays – cell lysate, small-molecule microarray, COS7 lysate, 635/667 nm fluorescence, primary screen (AID 1150).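 Note: score pools 667 nm emission and signal to noise measuring lysate protein binding.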 The conditions noted are these: COS7 hTOR1A mutant lysate, 635 nm fluorescence, higher = more signal.
The test system of experiment [10] is Sonic hedgehog protein (Shh). The experiment in a line: Sonic hedgehog microarray binding compounds – biochemical, small-molecule microarray, 635/667 nm fluorescence, primary screen (AID 1151).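 Note: Shh protein binding to compounds spotted on small-molecule microarray slides; score combines spot fluorescence intensity with signal-to-noise across triplicate slides.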 The settings on record: 635 nm fluorescence, higher = more signal.

Streptavidin (Streptomyces avidinii), sequence (P22629 whole entry, looked up): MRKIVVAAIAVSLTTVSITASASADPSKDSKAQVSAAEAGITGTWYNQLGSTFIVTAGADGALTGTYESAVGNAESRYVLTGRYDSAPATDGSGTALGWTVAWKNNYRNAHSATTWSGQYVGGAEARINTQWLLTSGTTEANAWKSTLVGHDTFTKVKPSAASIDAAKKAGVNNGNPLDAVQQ
Torsin-1A (Homo sapiens), sequence (O14656 whole entry, looked up): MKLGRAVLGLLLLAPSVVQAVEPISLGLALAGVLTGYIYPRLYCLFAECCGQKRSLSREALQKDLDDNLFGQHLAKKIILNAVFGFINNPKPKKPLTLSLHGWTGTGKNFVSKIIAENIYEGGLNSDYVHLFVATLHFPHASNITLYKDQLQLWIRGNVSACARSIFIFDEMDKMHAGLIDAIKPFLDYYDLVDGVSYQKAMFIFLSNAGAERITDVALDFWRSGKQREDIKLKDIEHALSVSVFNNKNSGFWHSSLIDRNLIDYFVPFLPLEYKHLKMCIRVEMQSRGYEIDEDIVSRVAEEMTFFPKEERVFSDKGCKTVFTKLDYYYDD

`C[C@]1(C(=O)NCc2ccccc2)c2ccccc2C(=O)N(Cc2ccc(OC(F)(F)F)cc2)[C@H]1c1ccc(CO)cc1`: the composite z-score in experiment [1] was 0.272; in experiment [6], -0.232; in experiment [7], -0.0719; with Torsin-1A (Homo sapiens) [8], -0.0977; with Torsin-1A (Homo sapiens) [9] it was 0.223; in experiment [10] it was -0.135. In addition, the z-score in experiment [2] is -3.15 (inactive); in [3], -0.808 (inactive); in experiment [4] it was 0.414 (inactive); in [5], -0.958 (inactive).
As to `CN(C)C(=O)[C@@]1(CCC(=O)OC(C)(C)C)N=C(c2ccc(OCCCO)cc2)O[C@H]1c1ccccc1`, the composite z-score in [1] is 0.257; in experiment [6], 0.0732; in experiment [7] it was 0.776; with Torsin-1A (Homo sapiens) [8], 0.635; in the experiment with Torsin-1A (Homo sapiens) [9] it was 1.74; in [10], -0.467. Further, the z-score was -4.42 (inactive) in experiment [2], -0.573 (inactive) in [3], 0.195 (inactive) in [4] and -1.4 (inactive) in experiment [5].
Take `COC(=O)c1ccc(C(O)C2C=CC3C(=O)N(c4ccccc4)C(=O)C3N2Nc2ccc(C#N)cc2)o1` (stereo not given): the composite z-score in experiment [1] was 0.304; in [6], 0.337; in [7] it was -0.0901; with Torsin-1A (Homo sapiens) [8], 0.928; with Torsin-1A (Homo sapiens) [9] it was 0.0721; in [10], -0.0224. Further, the z-score in experiment [2] was 1.07 (inactive); in [3], -1.05 (inactive); in experiment [4] it was 1.4 (inactive); in [5], -0.22 (inactive).
For `[N-]=[N+]=Nc1ccccc1[C@@H]1OC(c2ccc(OCCCO)cc2)=N[C@]1(CCS(=O)(=O)c1ccccc1)C(=O)N1CCOCC1`, the composite z-score in [1] was 1.3; in experiment [6], 1.52; in experiment [7], 0.165; with Torsin-1A (Homo sapiens) [8], 0.46; with Torsin-1A (Homo sapiens) [9], 1.63; in experiment [10], -0.29. The z-score in experiment [2] was -2.26 (inactive); in experiment [3] it was -0.199 (inactive); in experiment [4] it was 1.8 (inactive); in experiment [5], -1.49 (inactive).
As for `CCCN1C(=O)[C@]2(COC(c3ccc(OCCCO)cc3)=N2)Cc2ccccc21`, the composite z-score in experiment [1] amounted to 0.526; in [6], 0.0066; in experiment [7], 0.0756; in the experiment with Torsin-1A (Homo sapiens) [8], 0.416; with Torsin-1A (Homo sapiens) [9], 0.01; in [10], 0.184. Also, the z-score in [2] is -1.62 (inactive); in experiment [3], 0.786 (inactive); in experiment [4] it was 0.913 (inactive); in [5] it was -1.39 (inactive).
As to `[N-]=[N+]=Nc1ccccc1C[C@]1(C(=O)NCCN2CCOCC2)N=C(c2ccc(OCCCO)cc2)O[C@H]1c1ccccc1`, the composite z-score in [1] was 0.577; in experiment [6], -0.186; in experiment [7] it was 0.101; with Torsin-1A (Homo sapiens) [8], 0.729; in the experiment with Torsin-1A (Homo sapiens) [9], 0.749; in experiment [10], 0.109. The z-score was -2.47 (inactive) in experiment [2], 0.355 (inactive) in experiment [3], 0.4 (inactive) in experiment [4] and -0.604 (inactive) in experiment [5].
As to `CC(=O)Nc1cc(Br)ccc1C(=O)O`, the composite z-score in experiment [1] was -0.129; in experiment [6], 0.254; in experiment [7], 0.0658; with Torsin-1A (Homo sapiens) [8], 1.46; with Torsin-1A (Homo sapiens) [9] it was 0.0517; in experiment [10], -0.402. Moreover, the z-score in experiment [2] was 0.0092 (inactive); in experiment [3] it was 0.307 (inactive); in experiment [4] it was -0.141 (inactive); in [5] it was 0.151 (inactive).
Consider `CCOC(=O)C[C@H]1[C@H](OC(=O)c2ccccc2-c2ccccc2)[C@@H](NC(=O)c2ccc3ccccc3c2)c2cc(OCCCO)ccc2N1C(=O)c1ccc2ccccc2n1`, for which the composite z-score in experiment [1] was 0.0952; in experiment [6], 0.162; in [7], -0.0087; with Torsin-1A (Homo sapiens) [8] it was 0.335; with Torsin-1A (Homo sapiens) [9], 0.0486; in [10] it was 0.575. Also, the z-score in experiment [2] is 0.0364 (inactive); in [3], -0.756 (inactive); in experiment [4], 0.311 (inactive); in [5], 0.429 (inactive).
Turning to `COc1ccc(C#Cc2ccc3c(c2)[C@]2(C(=O)N3)[C@H](c3ccc(O)cc3)N3[C@H](c4ccccc4)[C@H](c4ccccc4)OC(=O)[C@H]3[C@@H]2C(=O)NC[C@H](O)c2ccccc2)cc1`, the composite z-score is 0.365 in experiment [1]; 0.153 in [6]; -0.0606 in [7]; 0.215 with Torsin-1A (Homo sapiens) [8]; 0.488 with Torsin-1A (Homo sapiens) [9]; 1.05 in experiment [10]. For the same compound, the z-score is -3.5 (inactive) in experiment [2], -0.654 (inactive) in [3], -0.0246 (inactive) in [4] and -1.12 (inactive) in [5].
As to `[N-]=[N+]=NCc1ccccc1C[C@]1(C(=O)O)N=C(c2ccc(OCCCO)cc2)O[C@H]1c1ccccc1`, the composite z-score in [1] was 0.0352; in experiment [6] it was 0.807; in experiment [7], 0.0566; in the experiment with Torsin-1A (Homo sapiens) [8] it was 1.8; in the experiment with Torsin-1A (Homo sapiens) [9], 1.99; in experiment [10], -0.474. In addition, the z-score was -0.881 (inactive) in experiment [2], -0.556 (inactive) in experiment [3], -0.79 (inactive) in experiment [4] and 2.11 (inactive) in experiment [5].
As for `O=C/C=C/c1ccc2c(c1)OCO2`, the composite z-score in experiment [1] was 0.0218; in [6], -0.142; in experiment [7], -0.0509; with Torsin-1A (Homo sapiens) [8], 0.219; with Torsin-1A (Homo sapiens) [9], 0.0622; in [10] it was 0.504. Also, the z-score in experiment [2] was -1.95 (inactive); in experiment [3] it was -1.39 (inactive); in experiment [4] it was -0.491 (inactive); in experiment [5], 0.106 (inactive).
For the compound `O=C1N(CCS(=O)(=O)c2ccccc2)Cc2ccccc2[C@H]2OC(c3ccc(OCCCO)cc3)=N[C@@]12CCS(=O)(=O)c1ccccc1`, the composite z-score was 1.05 in experiment [1]; 0.421 in experiment [6]; 0.0831 in experiment [7]; 0.307 in the experiment with Torsin-1A (Homo sapiens) [8]; -0.0941 with Torsin-1A (Homo sapiens) [9]; 0.806 in experiment [10]. In addition, the z-score was -1.07 (inactive) in experiment [2], -0.447 (inactive) in experiment [3], 0.881 (inactive) in experiment [4] and -1.33 (inactive) in experiment [5].
Take `CC(=O)NCCCC[C@@H]1NC(=O)[C@@H]2C[C@H](C(=O)NCCCCN(C)C)[C@H](c3ccc(O)cc3)N2C1=O`: the composite z-score in experiment [1] is -0.465; in [6] it was -0.506; in experiment [7], -0.23; in the experiment with Torsin-1A (Homo sapiens) [8], -0.893; in the experiment with Torsin-1A (Homo sapiens) [9] it was -0.88; in experiment [10], 0.54. Further, the z-score is 0.0068 (inactive) in experiment [2], -1.02 (inactive) in experiment [3], -0.809 (inactive) in experiment [4] and -0.174 (inactive) in experiment [5].
Turning to `CCOC(=O)C1=CC[C@@H](c2ccccc2)N(S(=O)(=O)c2ccc(C)cc2)[C@H]1C(=O)OCC`, the composite z-score in experiment [1] is 0.3; in experiment [6] it was 0.491; in experiment [7], 0.421; with Torsin-1A (Homo sapiens) [8] it was 0.59; in the experiment with Torsin-1A (Homo sapiens) [9] it was 0.523; in experiment [10] it was -0.189. The z-score in experiment [2] was -4.23 (inactive); in experiment [3], 1.43 (inactive); in [4], -0.415 (inactive); in experiment [5], -0.76 (inactive).
Regarding `CC(C)C[C@@H]1NC(=O)[C@H]2C[C@@H](C(=O)NCCCCCCNC(=O)CS)[C@@H](c3cccc(OCCO)c3)N2C1=O`, the composite z-score in experiment [1] is 1.35; in experiment [6], 0.357; in experiment [7], 0.0574; in the experiment with Torsin-1A (Homo sapiens) [8] it was 1.53; with Torsin-1A (Homo sapiens) [9], 1.67; in experiment [10] it was 2.13. Further, the z-score in experiment [2] was 0.263 (inactive); in [3], -0.436 (inactive); in experiment [4], -1.49 (inactive); in experiment [5], -1.47 (inactive).
